# Data reported in PubChem BioAssay.
# Calls of active or inactive are those of the source. Unless noted, how the calls were made is not given here.
# How the values were obtained:
# [1] = compound effects on lung adenocarcinoma cell viability – A549, calcein-AM fluorescence, 48 h, basal, profiling panel (AID 1162); settings: higher = more signal; further: test concentration not given here
# [2] = compound effects on differentiated 3T3-L1 adipocyte viability – cell-based, 3T3-L1 adipocytes, calcein-AM fluorescence, 48 h, basal, profiling panel (AID 1163); settings: 3T3-L1 adipocytes viability, higher = more signal; further: test concentration not given here
# [3] = compound effects on hepatocellular carcinoma cell viability – HepG2, calcein-AM fluorescence, 48 h, basal, profiling panel (AID 1164); settings: higher = more signal; further: test concentration not given here
# [4] = compound effects on multiple myeloma cell viability – MM1S, calcein-AM fluorescence, 48 h, basal, profiling panel (AID 1165); settings: higher = more signal;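 further: viability of MM1S multiple myeloma cells under basal unstimulated conditions; test concentration not given here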
# [5] = calcein-AM signal in unstimulated myeloma cells – cell-based, calcein-AM fluorescence, 48 h, PK04 Diversity Set, profiling panel (AID 1166); settings: RPMI8226 myeloma viability, higher = more signal;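 further: cells grown under basal conditions without added stimulus; test concentration not given here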
# [6] = JC-1 mitochondrial signal, unstimulated HepG2 cells – cell-based, JC-1 fluorescence, 24 h, 100 nL compound, profiling panel (AID 1167); settings: HepG2 mitochondrial potential, higher = more signal; further: test concentration not given here
# [7] = JC-1 mitochondrial signal, unstimulated adipocytes – cell-based, JC-1 fluorescence, 3T3-L1 adipocytes, 24 h, 100 nL compound, profiling panel (AID 1168); settings: JC-1 mitochondrial fluorescence, higher = more signal, called active from +8 up or from −8 down; further: test concentration not given here
# [8] = JC-1 mitochondrial signal, unstimulated myeloma cells – cell-based, JC-1 fluorescence, RPMI8226, 24 h, 100 nL compound, profiling panel (AID 1169); settings: JC-1 mitochondrial potential fluorescence, higher = more signal; further: test concentration not given here
# [9] = JC-1 mitochondrial signal, unstimulated MM1S myeloma – cell-based, JC-1 fluorescence, 24 h, 100 nL compound, profiling panel (AID 1170); settings: MM1S mitochondrial potential, higher = more signal; further: test concentration not given here
# [10] = resazurin metabolic signal in A549 cells – cell-based, resazurin fluorescence, 24 h, PK04 Diversity Set, profiling panel (AID 1171); settings: A549 viability, higher = more signal, called active from +8 up or from −8 down; further: test concentration not given here
# [11] = resazurin metabolic signal in HepG2 cells – cell-based, resazurin fluorescence, 24 h, PK04 Diversity Set, profiling panel (AID 1172); settings: HepG2 viability, higher = more signal; further: test concentration not given here
# [12] = budding yeast growth changes without added modifier – OD600, strain BY4716, 24 h, basal condition, primary screen (AID 1173); settings: S. cerevisiae BY4716 growth, OD600, 24 h; higher = more signal, called active from +8 up or from −8 down
# [13] = viability profiling in MM1S myeloma cells – cell-based, resazurin fluorescence, basal, 24 h, PK04 Diversity Set, profiling panel (AID 1174); settings: higher = more signal, called active from +8 up or from −8 down; further: test concentration not given here
# [14] = target: Dihydroorotate dehydrogenase (quinone), mitochondrial (Plasmodium falciparum (isolate 3D7)) (UniProt Q08210); test: inhibition of P. falciparum DHODH – biochemical, C-terminal His tag, absorbance 600 nm, primary screen (AID 1175); settings: PfDHODH enzyme, DCIP absorbance 600 nm; higher = more signal, called active from +8 up or from −8 down;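 further: recombinant parasite enzyme with a five histidine tag at its C terminus; test concentration not given here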
# [15] = inhibition of PAO1 biofilm formation – strain PAO1, LB-PBS medium, absorbance 600 nm, primary screen (AID 1176); further: test concentration not given here; settings: P. aeruginosa PAO1 growth/biofilm, A600, 12 h; higher = more signal
# [16] = growth modulation of vineyard yeast isolate – strain RM11-1a, OD600, basal, 24 h, primary screen (AID 1177);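 further: cultures grown under basal conditions with no added stressor; test concentration not given here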; settings: S. cerevisiae RM11-1a growth, OD600, 24 h; higher = more signal, called active from +8 up or from −8 down
# [17] = growth of efflux-deficient E. coli DRC39 – strain DRC39, OD650, 24 h, E. coli filamentation inducers, primary screen (AID 1178);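 further: growth measured as culture turbidity by optical density at 650 nm; test concentration not given here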; settings: E. coli DRC39 acrAB, higher = more signal, called active from +8 up or from −8 down
# [18] = growth of efflux-deficient E. coli DRC39 – strain DRC39, OD650, 48 h, E. coli filamentation inducers, primary screen (AID 1179);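 further: screen aims at cell division blockers that make cells filament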; settings: E. coli DRC39 delta-acrAB growth, higher = more signal, called active from +8 up or from −8 down
# [19] = viability profiling in RPMI8226 myeloma cells – cell-based, resazurin fluorescence, basal, 24 h, PK04 Diversity Set, profiling panel (AID 1180); settings: higher = more signal;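 further: RPMI8826 multiple myeloma cell line at 5000 cells per well; test concentration not given here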
# [20] = target: E3 ubiquitin-protein ligase XIAP (Homo sapiens) (UniProt P98170); test: small molecules binding XIAP protein – biophysical, small-molecule microarray, fluorescence 635 nm, primary screen (AID 1181); settings: higher = more signal;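 further: score merges 667 nm emission and signal to noise over triplicate slides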
# Sequence of E3 ubiquitin-protein ligase XIAP (Homo sapiens) (P98170 whole entry, looked up): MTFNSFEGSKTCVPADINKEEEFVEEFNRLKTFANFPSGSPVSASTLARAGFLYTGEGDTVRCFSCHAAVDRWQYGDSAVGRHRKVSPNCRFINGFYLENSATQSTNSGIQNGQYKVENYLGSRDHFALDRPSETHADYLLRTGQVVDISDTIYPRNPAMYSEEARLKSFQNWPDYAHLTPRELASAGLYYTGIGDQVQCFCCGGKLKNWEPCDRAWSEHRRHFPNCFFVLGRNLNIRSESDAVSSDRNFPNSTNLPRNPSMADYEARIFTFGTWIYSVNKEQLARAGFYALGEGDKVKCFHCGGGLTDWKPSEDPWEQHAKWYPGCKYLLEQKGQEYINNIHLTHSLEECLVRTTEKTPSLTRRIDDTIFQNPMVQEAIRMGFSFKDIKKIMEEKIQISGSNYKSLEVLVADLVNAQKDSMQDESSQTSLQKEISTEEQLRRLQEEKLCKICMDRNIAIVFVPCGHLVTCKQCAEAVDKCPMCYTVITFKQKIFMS
# Sequence of Dihydroorotate dehydrogenase (quinone), mitochondrial (Plasmodium falciparum (isolate 3D7)) (Q08210 whole entry, looked up): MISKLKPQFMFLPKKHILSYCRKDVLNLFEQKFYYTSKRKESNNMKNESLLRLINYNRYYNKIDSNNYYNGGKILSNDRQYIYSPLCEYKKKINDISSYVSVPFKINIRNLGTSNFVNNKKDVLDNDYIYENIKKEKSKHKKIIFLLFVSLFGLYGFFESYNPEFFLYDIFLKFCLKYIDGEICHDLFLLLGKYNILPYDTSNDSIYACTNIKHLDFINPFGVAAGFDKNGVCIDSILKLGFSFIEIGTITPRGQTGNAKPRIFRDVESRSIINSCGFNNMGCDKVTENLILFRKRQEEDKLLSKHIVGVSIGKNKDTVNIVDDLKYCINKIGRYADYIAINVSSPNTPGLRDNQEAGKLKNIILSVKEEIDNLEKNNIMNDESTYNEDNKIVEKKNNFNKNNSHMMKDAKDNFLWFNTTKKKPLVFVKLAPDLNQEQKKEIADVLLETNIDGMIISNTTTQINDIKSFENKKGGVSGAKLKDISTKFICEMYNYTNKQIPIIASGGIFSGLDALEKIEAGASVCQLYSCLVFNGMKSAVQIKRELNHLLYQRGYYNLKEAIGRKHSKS
SMILES,z-score [1],z-score [2],z-score [3],z-score [4],z-score [5],z-score [6],z-score [7],z-score [8],z-score [9],z-score [10],z-score [11],z-score [12],z-score [13],composite z-score [14],z-score [15],z-score [16],z-score [17],z-score [18],z-score [19],composite z-score [20]
C[C@H]1C2[C@H](Cc3ccccc3)NC(=O)[C@]23C(=O)N[C@H](Cc2ccccc2)C(=O)N[C@H](Cc2ccccc2)C(=O)NC/C=C/CCC/C=C/C3[C@@H]2O[C@]12C (stereo not given in full),0.144,1.58,-0.385,-1.01,-3.48,1.71,-0.77 (inactive),-0.469,-1.08,-1.5 (inactive),-1.6,-1.6 (inactive),-0.121 (inactive),0.453 (inactive),-0.283 (inactive),0.336 (inactive),0.276 (inactive),-0.934 (inactive),-0.403,-0.0807
[N-]=[N+]=Nc1ccccc1C[C@]1(C(=O)N2CCCCC2)N=C(c2ccc(OCCCO)cc2)O[C@H]1c1ccccc1N=[N+]=[N-],-0.0955,0.164,-2.44,-3.54,-3.89,-0.599,-0.0935 (inactive),-1.09,-2.64,-0.909 (inactive),-0.776,-0.254 (inactive),-3.52 (inactive),0.584 (inactive),1.07 (inactive),0.975 (inactive),-0.125 (inactive),-0.319 (inactive),-4.29,0.0727
Cc1ccc(S[C@]2(C(=O)NCCCN(C)C)CC(=O)N(C(C)C)[C@@H]2c2ccc(CO)cc2I)cc1,2.16,-0.054,0.498,-3.07,-1.37,2.47,1.06 (inactive),-0.423,-2.32,0.505 (inactive),0.533,-3.52 (inactive),-3.69 (inactive),-0.0857 (inactive),0.668 (inactive),-1.31 (inactive),0.847 (inactive),1.52 (inactive),-2.67,-0.145
COc1ccc([Si](C)(C)[C@H]2[C@H](CCO)O[C@@]3(C(=O)N(Cc4ccccc4)c4ccc(N5C(=O)COc6ccccc65)cc43)[C@@H]2C)cc1,-0.831,0.281,-3.01,-3,-3.25,-0.111,1.46 (inactive),-0.855,-1.47,-1.74 (inactive),-0.981,0.0662 (inactive),-2.72 (inactive),0.0861 (inactive),1.31 (inactive),3.06 (inactive),1.2 (inactive),0.433 (inactive),-3.14,-0.0622
C[C@]1(C(=O)NCC(F)(F)F)c2ccccc2C(=O)N(Cc2cc(F)cc(C(F)(F)F)c2)[C@H]1c1ccc(CO)cc1,-0.493,1.63,-0.357,-0.74,-0.308,0.951,-0.449 (inactive),-0.494,0.206,-0.557 (inactive),0.378,-0.459 (inactive),-0.191 (inactive),-0.191 (inactive),1.32 (inactive),-0.401 (inactive),-0.0567 (inactive),-0.376 (inactive),0.532,-0.0884
Cn1c2c(c3ccccc31)C(=O)C1NC2C=CC1(C)C(=O)OCc1ccccc1 (stereo not given),-0.618,-0.0704,0.583,-0.175,0.0208,0.603,-1.65 (inactive),-0.0327,0.426,-0.078 (inactive),0.0885,0.272 (inactive),-1.35 (inactive),-0.296 (inactive),-0.253 (inactive),-0.128 (inactive),-1.33 (inactive),-1.06 (inactive),-1.2,0.0546
CC(c1ccccc1)C(O)C1C=CC2C(=O)N(Cc3ccccc3)C(=O)C2N1n1cnnc1 (stereo not given),-0.313,0.0487,-0.547,-0.0399,-0.751,0.203,-0.884 (inactive),-0.107,-0.526,-0.694 (inactive),-0.69,-6.59 (inactive),-0.652 (inactive),0.381 (inactive),0.492 (inactive),0.263 (inactive),-0.491 (inactive),-2.39 (inactive),-0.161,0.456
C=CC[C@@]1(C(=O)OC)N=C(c2ccc(OCCCO)cc2)O[C@@H]1c1ccccc1CN=[N+]=[N-],-0.817,0.358,-1.13,-2.7,-3.17,0.195,1.31 (inactive),-0.969,-0.949,-1.19 (inactive),1.09,-12.3 (active),-1.72 (inactive),-0.509 (inactive),-0.347 (inactive),-0.712 (inactive),0.419 (inactive),0.967 (inactive),-0.494,-0.0868
CCCC[C@H]1C[C@@H]1[C@@H]1N(P(=O)(c2ccccc2)c2ccccc2)[C@](CO)(c2ccccc2)CC12CC2,-2.02,-0.0661,-1.96,-3.23,-4.69,-2.28,-0.732 (inactive),-0.868,-2.86,0.936 (inactive),-0.544,0.402 (inactive),-1.93 (inactive),-0.152 (inactive),0.411 (inactive),1.14 (inactive),0.0779 (inactive),-0.872 (inactive),-6.02,0.247
O=C1c2ccccc2[C@](Cc2ccccc2I)(C(=O)O)[C@H](c2ccc(CO)cc2)N1Cc1ccccc1C(F)(F)F,-0.26,-0.24,0.458,-1.58,-2.58,-0.51,-0.476 (inactive),-0.832,-0.478,0.427 (inactive),1.02,-0.874 (inactive),0.283 (inactive),0.833 (inactive),-0.0528 (inactive),0.893 (inactive),-0.0217 (inactive),-0.0555 (inactive),0.0019,0.12
O=C1O[C@@H](c2ccccc2)[C@@H](c2ccccc2)N2[C@@H](c3ccc(O)cc3)[C@]3(C(=O)Nc4ccccc43)[C@@H](C(=O)N3CCCCCCC3)[C@H]12,-0.871,0.616,0.404,-0.391,-2.29,-1.79,0.145 (inactive),-0.659,0.0147,-1.09 (inactive),0.305,0.189 (inactive),-1.05 (inactive),0.0791 (inactive),1.34 (inactive),1.19 (inactive),0.36 (inactive),-1.16 (inactive),-1.01,0.613
O=C1C2C=CC(C(O)c3ccc(-c4ccccc4)s3)N(Nc3ccccc3F)C2C(=O)N1c1ccccc1 (stereo not given),-1.07,-0.0797,-0.297,-0.0003,-1.3,-2.29,-1.57 (inactive),-0.35,-0.0666,-1.7 (inactive),-1.5,0.025 (inactive),-1.38 (inactive),0.853 (inactive),0.366 (inactive),1.19 (inactive),-0.516 (inactive),-0.795 (inactive),-1.6,0.0101
COC(=O)[C@@]1(Cc2ccc(OC)cc2)[C@H]2c3cc(C(=O)N(C)C)n(Cc4ccc(OC)c(OC)c4)c3C[C@H]2CN1C(=O)c1ccccc1,-1.72,-0.204,-1.18,-1.32,-2.07,0.297,-1.29 (inactive),-0.605,-1.11,-1.35 (inactive),-0.962,2.46 (inactive),-1.67 (inactive),0.697 (inactive),0.964 (inactive),2.19 (inactive),-0.558 (inactive),0.0309 (inactive),-2.28,0.124
COCCCNC(=O)[C@]1(Cc2ccccc2N=[N+]=[N-])N=C(c2ccc(OCCCO)cc2)O[C@@H]1c1ccccc1CN=[N+]=[N-],-1.02,1.63,-1.77,-2.98,-4.11,1.46,-0.683 (inactive),-1.2,-0.495,-1.2 (inactive),-0.412,0.0634 (inactive),-2.16 (inactive),0.0785 (inactive),1.83 (inactive),-0.22 (inactive),2.79 (inactive),0.499 (inactive),-2.01,0.283
COc1ccccc1CN1C(=O)c2ccccc2[C@](Cc2ccccc2I)(C(=O)NCc2ccccc2)[C@@H]1c1ccc(CO)cc1,0.049,0.218,-0.733,-0.325,-1.92,0.37,0.368 (inactive),-0.0456,-0.318,-0.5 (inactive),-0.583,0.511 (inactive),-1.05 (inactive),-0.141 (inactive),0.0993 (inactive),-0.283 (inactive),-0.331 (inactive),0.363 (inactive),-1.12,-0.16
C=C(CCCC)/C(=C/C[C@@H](OC(=O)c1ccncc1)c1ccc(CO)o1)c1cc(C(=O)OC)ccc1OC,1.25,-0.1,0.743,-2.63,-2.58,0.0818,-0.239 (inactive),-0.812,-2.01,-0.269 (inactive),0.116,-0.973 (inactive),-0.864 (inactive),-5.02 (inactive),0.847 (inactive),-0.513 (inactive),1.15 (inactive),0.84 (inactive),-0.466,0.508
